Results on 14 molecules are retold here after PubChem BioAssay.

A short description of test [1]: resazurin metabolic signal in HepG2 cells – cell-based, resazurin fluorescence, 24 h, PK04 Diversity Set, profiling panel (AID 1172). Also: test concentration not given here. The note with it: HepG2 viability, higher = more signal.
The nature of test [2]: budding yeast growth changes without added modifier – OD600, strain BY4716, 24 h, basal condition, primary screen (AID 1173). The following applies: S. cerevisiae BY4716 growth, OD600, 24 h; higher = more signal, called active from +8 up or from −8 down.
Test [3] can be described thus: viability profiling in MM1S myeloma cells – cell-based, resazurin fluorescence, basal, 24 h, PK04 Diversity Set, profiling panel (AID 1174).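 Also: MM1S multiple myeloma cell line; test concentration not given here.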 The following applies: higher = more signal, called active from +8 up or from −8 down. In general terms: The colour change of resazurin is a common sign of viable cells or microbes.
Test [4] has as its target Dihydroorotate dehydrogenase (quinone), mitochondrial (Plasmodium falciparum (isolate 3D7)) (UniProt Q08210). Description: inhibition of P. falciparum DHODH – biochemical, C-terminal His tag, absorbance 600 nm, primary screen (AID 1175).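 Also: recombinant parasite enzyme with a five histidine tag at its C terminus; test concentration not given here.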 The note with it: PfDHODH enzyme, DCIP absorbance 600 nm; higher = more signal, called active from +8 up or from −8 down.
Test [5] can be described thus: growth modulation of vineyard yeast isolate – strain RM11-1a, OD600, basal, 24 h, primary screen (AID 1177).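 Also: cultures grown under basal conditions with no added stressor; test concentration not given here.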 The following applies: S. cerevisiae RM11-1a growth, OD600, 24 h; higher = more signal, called active from +8 up or from −8 down.
Test [6] in a line: growth of efflux-deficient E. coli DRC39 – strain DRC39, OD650, 24 h, E. coli filamentation inducers, primary screen (AID 1178).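 Also: growth measured as culture turbidity by optical density at 650 nm; test concentration not given here.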 The following applies: E. coli DRC39 acrAB, higher = more signal, called active from +8 up or from −8 down.
Test [7] is described as follows: growth of efflux-deficient E. coli DRC39 – strain DRC39, OD650, 48 h, E. coli filamentation inducers, primary screen (AID 1179).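 Also: screen aims at cell division blockers that make cells filament.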 The note with it: E. coli DRC39 delta-acrAB growth, higher = more signal, called active from +8 up or from −8 down.
Test [8] in a line: viability profiling in RPMI8226 myeloma cells – cell-based, resazurin fluorescence, basal, 24 h, PK04 Diversity Set, profiling panel (AID 1180).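 Also: RPMI8826 multiple myeloma cell line at 5000 cells per well; test concentration not given here.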 The following applies: higher = more signal.
Test [9] concerns the target E3 ubiquitin-protein ligase XIAP (Homo sapiens) (UniProt P98170). The test can be described thus: small molecules binding XIAP protein – biophysical, small-molecule microarray, fluorescence 635 nm, primary screen (AID 1181).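 Also: score merges 667 nm emission and signal to noise over triplicate slides.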 The note with it: higher = more signal.

Molecules are shown by their SMILES. The source made the active and inactive calls.

Sequence of Dihydroorotate dehydrogenase (quinone), mitochondrial (Plasmodium falciparum (isolate 3D7)) (Q08210 whole entry, looked up): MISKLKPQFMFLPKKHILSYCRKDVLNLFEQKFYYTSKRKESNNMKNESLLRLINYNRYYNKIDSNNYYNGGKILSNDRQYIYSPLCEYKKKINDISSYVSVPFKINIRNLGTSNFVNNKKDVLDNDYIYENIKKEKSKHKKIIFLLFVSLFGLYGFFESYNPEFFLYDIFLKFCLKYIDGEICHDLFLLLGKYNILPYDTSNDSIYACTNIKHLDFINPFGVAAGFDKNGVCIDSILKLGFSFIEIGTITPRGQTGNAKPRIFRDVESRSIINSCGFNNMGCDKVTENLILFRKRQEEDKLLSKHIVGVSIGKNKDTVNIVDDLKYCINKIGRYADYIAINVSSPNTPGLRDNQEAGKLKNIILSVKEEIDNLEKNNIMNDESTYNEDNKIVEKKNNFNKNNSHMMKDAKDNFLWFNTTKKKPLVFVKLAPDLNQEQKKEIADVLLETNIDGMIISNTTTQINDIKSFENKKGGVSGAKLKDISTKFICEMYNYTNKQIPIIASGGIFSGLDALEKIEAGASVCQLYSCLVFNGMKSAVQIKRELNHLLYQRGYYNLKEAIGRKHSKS
Sequence of E3 ubiquitin-protein ligase XIAP (Homo sapiens) (P98170 whole entry, looked up): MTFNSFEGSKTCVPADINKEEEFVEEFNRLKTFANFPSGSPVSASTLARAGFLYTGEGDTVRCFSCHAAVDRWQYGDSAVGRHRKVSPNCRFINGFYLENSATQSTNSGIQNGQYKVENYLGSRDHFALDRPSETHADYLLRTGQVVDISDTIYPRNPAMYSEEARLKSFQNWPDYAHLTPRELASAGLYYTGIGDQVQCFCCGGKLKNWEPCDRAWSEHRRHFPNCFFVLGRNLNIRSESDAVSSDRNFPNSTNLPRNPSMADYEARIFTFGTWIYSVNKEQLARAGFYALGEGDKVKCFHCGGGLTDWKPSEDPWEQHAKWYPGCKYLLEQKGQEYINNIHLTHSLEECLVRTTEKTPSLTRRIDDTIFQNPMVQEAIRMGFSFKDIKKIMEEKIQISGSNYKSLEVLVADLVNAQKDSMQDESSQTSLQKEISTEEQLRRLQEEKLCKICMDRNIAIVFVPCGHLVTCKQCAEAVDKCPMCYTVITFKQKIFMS

With `COCCOC(=O)N1C(=O)[C@@]2(c3ccccc31)[C@H](C(=O)N1CCc3cc(OC)c(OC)cc3C1)[C@H]1C(=O)O[C@H](c3ccccc3)[C@H](c3ccccc3)N1[C@@H]2c1ccccc1OCCO`, the z-score in [1] is 0.223; in test [2] it was 1.03 (inactive); in [3], -0.517 (inactive); in test [5] it was -0.446 (inactive); in test [6] it was 0.659 (inactive); in [7], 1.31 (inactive). The z-score in [8] was 0.673. The composite z-score in test [4] was -1.85 (inactive); in test [9], -0.042.

Consider `CCC(=O)[C@]12O[C@@]3([C@@H]4C(=O)OCC[C@@H]41)N(CC)C(C)=C(C(=O)OC)[C@@H](c1ccccc1)N3C2=O`, for which the z-score in [1] is 0.121; in test [2], -2.81 (inactive); in [3], -0.01 (inactive); in [5] it was -0.805 (inactive); in [6], -0.772 (inactive); in test [7] it was 0.09 (inactive). In addition, the z-score in test [8] was found to be 0.74. Besides, the composite z-score in test [4] is -0.191 (inactive); in test [9], 0.0178.

Consider `CC(=O)NCCCC[C@@H]1NC(=O)[C@@H]2C[C@H](C(=O)NCCCCCCN(C)C)[C@H](c3ccc(O)cc3)N2C1=O`, for which the z-score in test [1] is 0.478; in test [2], -0.574 (inactive); in test [3] it was 1.12 (inactive); in [5], 0.662 (inactive); in test [6], 0.325 (inactive); in test [7], 0.249 (inactive). In [8], this molecule registered a z-score of 0.912. Further, the composite z-score is 0.266 (inactive) in test [4] and 0.103 in test [9].

As for `CC(=O)NCCCC[C@@H]1NC(=O)[C@@H]2C[C@H](C(=O)NCCCCCNC(=O)CS)[C@H](c3ccc(O)cc3)N2C1=O`, the z-score in test [1] was 1.25; in [2] it was -0.774 (inactive); in [3] it was 1.19 (inactive); in [5] it was -3.21 (inactive); in test [6], 2.5 (inactive); in test [7], 2.03 (inactive). This molecule also returned a z-score in test [8] of 0.833. For the same molecule, the values for the composite z-score in test [4] and in test [9] were -0.961 (inactive) and -0.131, respectively.

For `CCN1C(C)=C(C(=O)OC)[C@@H](c2ccccc2)N2C(=O)[C@](O)(C(=O)OC)[C@@H](c3ccccc3)C(C(C)=O)=C12`, the z-score in test [1] is -0.267; in test [2], -2.6 (inactive); in test [3], 1.43 (inactive); in test [5], -1.84 (inactive); in test [6] it was -0.891 (inactive); in test [7], -2 (inactive). This molecule had a z-score in test [8] of 0.554. The composite z-score in [4] was -5.15 (inactive); in test [9] it was -0.0167.

As for `CO[C@H]1COC(=O)[C@@H](OCc2ccccc2)C=C[C@H](C)[C@@H](OC)COC(=O)[C@H](OCc2ccccc2)C=C[C@@H]1C`, the z-score in test [1] was 1.12; in test [2], -2.2 (inactive); in test [3] it was 1.6 (inactive); in test [5], -3.47 (inactive); in test [6], 0.422 (inactive); in test [7], -0.97 (inactive). In test [8], the z-score came to 0.193. Besides, the composite z-score was -1.11 (inactive) in test [4] and -0.148 in [9].

Turning to `COCCCNC(=O)[C@@]1(Sc2ccc(C)cc2)CC(=O)N(Cc2cc(C(F)(F)F)cc(C(F)(F)F)c2)[C@@H]1c1ccc(CO)cc1I`, the z-score in test [1] was -0.125; in [2] it was -3.95 (inactive); in test [3], -2.01 (inactive); in [5], -2.16 (inactive); in test [6], 0.818 (inactive); in test [7] it was 0.328 (inactive). The z-score in [8] is -1.2. The composite z-score in test [4] was -0.625 (inactive); in test [9], 0.0425.

For `C=CCNC(=O)[C@H]1[C@@H]2C(=O)O[C@@H](c3ccccc3)[C@@H](c3ccccc3)N2[C@@H](c2ccccc2OCCO)[C@]12C(=O)N(C(=O)OCCOC)c1ccc(C#CCC(C(=O)OC)C(=O)OC)cc12`, the z-score in test [1] was -0.234; in test [2] it was 1.06 (inactive); in test [3] it was 1.25 (inactive); in [5], 1.72 (inactive); in test [6], 1.11 (inactive); in test [7], 0.761 (inactive). Also, the z-score in test [8] is -0.54. Besides, the figures for the composite z-score in test [4] and in test [9] were 0.229 (inactive) and 0.182, respectively.

As to `COc1ccc(-c2ccccc2[C@@H]2N[C@H](C(=O)O)CC[C@H]2C)cc1`, the z-score in test [1] was 0.0637; in test [2], -0.611 (inactive); in test [3], 1.37 (inactive); in test [5] it was 0.649 (inactive); in [6], -0.892 (inactive); in test [7] it was 0.0279 (inactive). This molecule also displayed a z-score in [8] of 1.61. In addition, the composite z-score in test [4] is 0.577 (inactive); in test [9], -0.113.

With `CO[C@H]1COC(=O)[C@H](C)NC(=O)CC=C[C@@H](C)[C@H](NS(=O)(=O)c2ccc(C)cc2)COC(=O)CC=C[C@@H]1C`, the z-score was 0.072 in test [1]; -1.57 (inactive) in test [2]; 1.19 (inactive) in test [3]; -0.724 (inactive) in test [5]; 0.127 (inactive) in test [6]; -0.244 (inactive) in [7]. The molecule also came in with a z-score in test [8] of 0.945. In addition, the composite z-score in test [4] is -0.253 (inactive); in test [9], 0.023.

Turning to `CO[C@]12C=C(Br)[C@@H](C[C@@H]1c1ccccc1)[C@@]1(CO1)C2=O`, the z-score in test [1] was 0.418; in test [2], -5.19 (inactive); in test [3], 0.0036 (inactive); in [5], -0.123 (inactive); in test [6] it was 2.39 (inactive); in test [7] it was 1.29 (inactive). In [8], the z-score was found to be 0.63. Moreover, the figures for the composite z-score in test [4] and in test [9] were 1.03 (inactive) and -0.142, respectively.

In the case of `CO[C@@H]1COC(=O)[C@H](COCc2ccccc2)NC(=O)CC=C[C@@H](C)[C@H](OC)COC(=O)[C@H](COCc2ccccc2)NC(=O)CC=C[C@H]1C`, the z-score in test [1] is 0.784; in test [2], -0.173 (inactive); in test [3] it was 1.28 (inactive); in [5] it was 0.371 (inactive); in test [6], 2.23 (inactive); in test [7], -0.0924 (inactive). This molecule also showed a z-score in test [8] of 0.415. In addition, the composite z-score in [4] was 0.946 (inactive); in [9], 0.378.

Take `CO[C@H]1COC(=O)[C@@H](C)COC(=O)[C@H](Cc2ccccc2)NC(=O)CC=C[C@H]1C`: the z-score in test [1] is 0.495; in test [2] it was -1.05 (inactive); in [3], 1.06 (inactive); in test [5], -1.48 (inactive); in test [6], 0.586 (inactive); in test [7], 0.274 (inactive). In [8], this molecule registered a z-score of 0.794. In addition, the values for the composite z-score in [4] and in test [9] were 0.234 (inactive) and -0.0293, respectively.

Turning to `C=CCNC(=O)[C@H]1[C@@H]2C(=O)O[C@@H](c3ccccc3)[C@@H](c3ccccc3)N2[C@@H](c2ccc(O)cc2)[C@]12C(=O)Nc1ccc(C#CCNC(N)=O)cc12`, the z-score in [1] was 0.435; in [2], -0.558 (inactive); in [3], 0.476 (inactive); in test [5], -0.381 (inactive); in test [6], 0.574 (inactive); in test [7] it was 0.771 (inactive). The z-score in test [8] turned out to be 0.917. Further, the composite z-score in test [4] was -0.438 (inactive); in test [9], 0.0223.
